# “And” between values parts separate entries of the source, which are not always exact repeats. Equal entries are not always repeated. Screen size: about 5,500 compounds; about 2,000 (36%) were called active. About 18% were inconclusive and are not listed. Some of the results follow. A number with no mark means an inactive call. Cut-off read from the data, not from the text of the source: active = normalized growth mostly below about 0.91 (no sharp cut-off); inconclusive = no clear call, values can overlap the other calls; inactive = mostly above about 0.92.
# Experiment: chemical genetic growth profiling, strain panel (AID 1159580);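 note: tested at 20 µM; growth read once vehicle control cultures reached saturation at 30 °C; 1 = growth at the plate median or of vehicle wells; lower values mean less growth of the strain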
# Settings: S. cerevisiae deletion strains, growth OD
smiles,measurement,setting,value
Nc1cc(-c2ccncc2)c[nH]c1=O,normalized growth,"locus YAL021C, strain ccr4, hits give low values",0.86 (active)
same,normalized growth,"locus YAL026C, strain drs2, hits give low values",0.802 (active)
same,normalized growth,"locus YAL030W, strain snc1, hits give low values",0.885 (active)
same,normalized growth,"locus YBL061C, strain skt5, hits give low values",0.899 (active)
same,normalized growth,"locus YBR009C, strain hhf1, hits give low values",0.671 (active)
same,normalized growth,"locus YBR021W, strain FUR4, hits give low values",0.952
same,normalized growth,"locus YBR023C, strain chs3, hits give low values",0.832 (active)
same,normalized growth,"locus YBR171W, strain sec66, hits give low values",0.966
same,normalized growth,"locus YBR229C, strain ROT2, hits give low values",0.952
same,normalized growth,"locus YBR231C, strain swc5, hits give low values",0.562 (active)
same,normalized growth,"locus YBR279W, strain paf1, hits give low values",0.63 (active)
same,normalized growth,"locus YCL011C, strain gbp2, hits give low values",0.833 (active)
same,normalized growth,"locus YCL016C, strain dcc1, hits give low values",0.567 (active)
same,normalized growth,"locus YCL029C, strain bik1, hits give low values",0.988
same,normalized growth,"locus YCL061C, strain MRC1, hits give low values",0.901 (active)
same,normalized growth,"locus YCL069W, strain vba3, hits give low values",0.757 (active)
same,normalized growth,"locus YCR088W, strain abp1, hits give low values",0.925
same,normalized growth,"locus YDL005C, strain med2, hits give low values",0.971
same,normalized growth,"locus YDL035C, strain GPR1, hits give low values",0.907
same,normalized growth,"locus YDL040C, strain nat1, hits give low values",0.936
same,normalized growth,"locus YDL074C, strain BRE1, hits give low values",0.913
same,normalized growth,"locus YDL101C, strain DUN1, hits give low values",0.994
same,normalized growth,"locus YDL134C, strain PPH21, hits give low values",0.823 (active)
same,normalized growth,"locus YDL185W, strain tfp1, hits give low values",0.973
same,normalized growth,"locus YDL192W, strain arf1, hits give low values",0.974
same,normalized growth,"locus YDR001C, strain nth1, hits give low values",0.972
same,normalized growth,"locus YDR069C, strain doa4, hits give low values",0.885 (active)
same,normalized growth,"locus YDR101C, strain arx1, hits give low values",0.977
same,normalized growth,"locus YDR137W, strain rgp1, hits give low values",0.976
same,normalized growth,"locus YDR159W, strain sac3, hits give low values",0.928
same,normalized growth,"locus YDR162C, strain NBP2, hits give low values",0.949
same,normalized growth,"locus YDR195W, strain ref2",0.951
same,normalized growth,"locus YDR297W, strain sur2, hits give low values",0.856 (active)
same,normalized growth,"locus YDR318W, strain mcm21, hits give low values",0.809 (active)
same,normalized growth,"locus YDR334W, strain swr1, hits give low values",0.664 (active)
same,normalized growth,"locus YDR335W, strain msn5, hits give low values",0.934
same,normalized growth,"locus YDR388W, hits give low values",0.919 (active)
same,normalized growth,"locus YDR392W, strain spt3, hits give low values",0.265 (active)
same,normalized growth,"locus YDR502C, strain sam2, hits give low values",0.926
same,normalized growth,"locus YEL003W, strain gim4, hits give low values",0.624 (active)
same,normalized growth,"locus YEL037C, strain rad23, hits give low values",0.937
same,normalized growth,"locus YEL061C, strain CIN8 (second series), hits give low values",0.787 (active)
same,normalized growth,"locus YEL061C, strain CIN8, hits give low values",0.98
same,normalized growth,"locus YER015W, strain faa2, hits give low values",0.993
same,normalized growth,"locus YER016W, strain bim1, hits give low values",0.672 (active)
same,normalized growth,"locus YER110C, hits give low values",0.983
same,normalized growth,"locus YER111C, strain swi4, hits give low values",0.979
same,normalized growth,"locus YER155C, strain BEM2 (second series), hits give low values",0.368 (active)
same,normalized growth,"locus YER155C, strain BEM2, hits give low values",0.963
same,normalized growth,"locus YER167W, strain BCK2, hits give low values",0.86 (active)
same,normalized growth,"locus YFR010W, strain ubp6, hits give low values",0.863 (active)
same,normalized growth,"locus YGL078C, strain dbp3, hits give low values",0.976
same,normalized growth,"locus YGL086W, strain mad1, hits give low values",0.872 (active)
same,normalized growth,"locus YGL167C, strain pmr1, hits give low values",0.974
same,normalized growth,"locus YGL173C, strain kem1, hits give low values",0.715 (active)
same,normalized growth,"locus YGL227W, strain vid30, hits give low values",0.96
same,normalized growth,"locus YGL240W, strain doc1, hits give low values",0.684 (active)
same,normalized growth,"locus YGL248W, strain PDE1, hits give low values",0.678 (active)
same,normalized growth,"locus YGL253W, strain hxk2, hits give low values",0.523 (active)
same,normalized growth,"locus YGR078C, strain PAC10, hits give low values",0.527 (active)
same,normalized growth,"locus YGR135W, strain pre9, hits give low values",0.945
same,normalized growth,"locus YGR229C, strain SMI1, hits give low values",0.923
same,normalized growth,"locus YGR252W, strain gcn5, hits give low values",0.706 (active)
same,normalized growth,"locus YHR013C, strain ard1, hits give low values",0.506 (active)
same,normalized growth,"locus YHR027C, strain rpn1, hits give low values",0.872 (active)
same,normalized growth,"locus YHR030C, strain SLT2, hits give low values",0.959 and 1.04
same,normalized growth,"locus YHR079C, strain IRE1 (second series), hits give low values",0.988
same,normalized growth,"locus YHR079C, strain IRE1, hits give low values",1.04
same,normalized growth,"locus YHR094C, strain hxt1, hits give low values",0.978
same,normalized growth,"locus YHR129C, strain ARP1, hits give low values",0.961
same,normalized growth,"locus YHR142W, strain chs7, hits give low values",0.705 (active)
same,normalized growth,"locus YHR200W, strain rpn10, hits give low values",0.974
same,normalized growth,"locus YIL066C, strain RNR3, hits give low values",0.74 (active)
same,normalized growth,"locus YIL073C, strain SPO22, hits give low values",0.713
same,normalized growth,"locus YIL125W, strain kgd1, hits give low values",0.982
same,normalized growth,"locus YIR030C, strain dcg1, hits give low values",0.988
same,normalized growth,"locus YJL092W, strain hpr5, hits give low values",0.923
same,normalized growth,"locus YJL095W, strain BCK1 (second series), hits give low values",0.714 (active)
same,normalized growth,"locus YJL095W, strain BCK1, hits give low values",0.961 and 1.01
same,normalized growth,"locus YJL115W, strain asf1, hits give low values",0.932
same,normalized growth,"locus YJL129C, strain trk1, hits give low values",0.94
same,normalized growth,"locus YJL134W, strain LCB3, hits give low values",0.994
same,normalized growth,"locus YJL154C, strain vps35, hits give low values",0.964
same,normalized growth,"locus YJL164C, strain tpk1, hits give low values",0.69 (active)
same,normalized growth,"locus YJL166W, strain qcr8, hits give low values",0.539 (active)
same,normalized growth,"locus YJL168C, strain set2, hits give low values",0.986
same,normalized growth,"locus YJL187C, strain SWE1 (second series), hits give low values",0.96
same,normalized growth,"locus YJL187C, strain SWE1, hits give low values",0.755 (active)

# Source: PubChem BioAssay AID1159580 (chemical genetic matrix, 2015)
